Measured values as given in the supplement of paper PMC13380429.
A number with no mark means an inactive call.

Tested on: Vero E6 infected with SARS-CoV-2
Assay: inhibition of SARS-CoV-2 cytopathic effect; higher = more antiviral protection, active = above 15
Details: 48 h

| SMILES | inhibition of SARS-CoV-2 cytopathic effect (1 nM) | inhibition of SARS-CoV-2 cytopathic effect (8.33 nM) | inhibition of SARS-CoV-2 cytopathic effect (100 nM) | inhibition of SARS-CoV-2 cytopathic effect (833.33 nM) | inhibition of SARS-CoV-2 cytopathic effect (10000 nM) |
| --- | --- | --- | --- | --- | --- |
| C[C@H](N)[C@H](O)c1ccc(O)c(O)c1 [levonordefrin] | -3.75% | 0.14% | -1.88% | 1.27% | -2.48% |
| CCOc1cc(C=O)ccc1O [ethyl-vanillin] | -2.26% | 2.03% | -1.95% | -0.96% | -1.21% |
| CCC(=O)NC[C@H](Cc1ccc(OCCc2nc(-c3ccccc3)oc2C)cc1)N/C(C)=C\C(=O)c1ccc(C(F)(F)F)cc1 | -1.03% | 0.69% | 0.66% | 1.86% | 5.34% |
| COc1ccc(S(=O)(=O)Nc2c(C)cc(C)cc2C)cc1 | 0.3% | -0.36% | 2.29% | 2.21% | 0.94% |
| O=C(Cc1ccccc1)Nc1nc2ccc(Cl)cc2c2nc(-c3ccco3)nn12 | 3.65% | 4.32% | 3.84% | 2.42% | 4.22% |
| N[C@@H](CS(=O)O)C(=O)O [L-cysteinesulfinic-acid] | 0.48% | 0.74% | 1.16% | -1.19% | 2.03% |
| Cc1ccc(=O)n(-c2ccc(O)cc2)c1 | -3.24% | -0.95% | 1.12% | 2.81% | 1.12% |
| CCCCN1[C@@H]2CC[C@H]1C[C@@H](OC(c1ccc(F)cc1)c1ccc(F)cc1)C2 | -4.04% | 0.46% | 3.9% | 2.41% | 37% (active) |
| C(=C\c1ccccc1)/CN1CCN(CCOC(c2ccccc2)c2ccccc2)CC1 | -2.82% | 0.59% | -0.97% | 0.92% | 4.63% |
| O=C([O-])CN1CCN(CC(=O)[O-])CCN([C@H](CO)[C@H](O)CO)CCN(CC(=O)[O-])CC1.[Gd+3] (racemic) [gadobutrol] | -1.29% | 1.41% | 0.03% | 0.17% | 2.16% |
| CC1CCc2cc(F)cc3c(=O)c(C(=O)O)cn1c23 (stereo not given) [flumequine] | -0.77% | 0.46% | -0.95% | -0.27% | -0.64% |
| CCCCCCCCCCCCCCCCCCCCCC(=O)O | 2.81% | 2.25% | 1.57% | 0.29% | 1.77% |
| CCN(CC)CCNC(=O)c1cc(Cl)c(N)cc1OC [metoclopramide] | -0.44% | 0.96% | 0.31% | -0.29% | -1.37% |
| NC(=O)c1nc(F)cnc1O [favipiravir] | -4.88% | -2.34% | -0.79% | 0.84% | -6.81% |
| COCCCC/C(=N\OCCN)c1ccc(C(F)(F)F)cc1 [fluvoxamine] | 6.3% | 3.03% | -1.16% | -0.69% | -6.73% |
| OCCN(CCO)c1nc(N2CCCCC2)c2nc(N(CCO)CCO)nc(N3CCCCC3)c2n1 [dipyridamole] | -0.67% | 1.83% | 0.53% | 0.2% | 4.52% |
| NC(=O)C[S+]([O-])C(c1ccccc1)c1ccccc1 (stereo not given) | -2.5% | -3.65% | -0.185% | -1.01% | -3.77% |
| COc1cc(/C=C/C(=O)O)ccc1O [ferulic-acid] | 2.44% | -0.76% | -1.01% | 3% | -0.17% |
| NS(=O)(=O)c1ccc2c(c1)C1C=CCC1C(c1ccc(Br)cc1)N2 (stereo not given) | -1.04% | 1.37% | -1.73% | -1.33% | -0.61% |
| Cc1c(F)cccc1NC(=O)Nc1ccc(Cl)c(S(=O)(=O)[C@H]2CCCNC2)c1O [danirixin] | -0.94% | -0.94% | -0.32% | -0.62% | 2.67% |
